In PubChem BioAssay AID605 (National Center for Advancing Translational Sciences (NCATS), 2007):
The whole screen tested about 71,000 compounds, of which about 35 (0.05%) were called active. Calls come from the whole dose curve; as a rule, active = well fitted curve in the direction sought with a large enough effect; inconclusive = small, poorly fitted or top-dose-only effect, or effect the other way; inactive = flat fitted curve, though single readings scatter. These entries were drawn from the full list.

target: tRNA threonylcarbamoyladenosine biosynthesis protein TsaE (Escherichia coli (strain K12)) (UniProt P0AF67); test: qHTS Assay for Inhibitors of YjeE; conditions: purified YjeE enzyme, qHTS inhibition assay
Description: NIH Molecular Libraries Screening Centers Network [MLSCN]
NIH Chemical Genomics Center [NCGC]
Assay Provider: Eric Brown, McMaster University
YjeE is an essential E.coli protein of unknown function that binds adenosine diphosphate (ADP). A complex of YjeE and BODIPY Texas Red-labeled ADP probe (Invitrogen, catalog number A22359) is incubated with library members. Inhibitors of YjeE-ADP binding are detected by a decrease in the fluorescence polarization (FP) of the fluorophore. Purified YjeE was supplied by Chand Mangat and Eric Brown, McMaster University.
NCGC Assay Protocol Summary:
2 uM probe/10 uM YjeE in columns 1, 2, 5-48. Titration of ADP control (from 40 mM, then 1:2) pin-transferred to top half of column 2. Column 1 and bottom half of column 2 are neutral.
Two and a half uL of reagents were dispensed to 1536-well Greiner black plates. Compounds and controls (20 nL) were transferred via Kalypsys PinTool. The plates were incubated for 15 min at room temperature, and then read on ViewLux (Perkin-Elmer) High-throughput CCD imager using BODIPY polarization filter set and 30 seconds exposure time. During dispense, reagent bottle was kept submerged into 4 deg C water bath and all liquid lines were covered with aluminum foil to minimize probe and protein degradation.
Keywords: NIH Roadmap, MLSCN, MLI, MLSMR, qHTS, NCGC, YjeE

outcome, inactive:
CCCCC(CC)CN (centres undefined)
Cc1ccccc1Nc1nc(N)nc(CN2CCN(c3ccccn3)CC2)n1
COc1c(F)c(F)c(-c2csc(N)n2)c(F)c1F
COC(=O)[C@H]1C[C@@H]1[C@H](NC(=O)Oc1ccc(F)cc1)c1ccccc1
COC(=O)C(C)C1Sc2ccccc2NC1=O (centres undefined)
CC(C)(CNCC(O)c1ccccc1)N1CCOCC1 (centres undefined)
Cc1cnc(CNc2ncncc2-c2ccccc2Cl)cn1
COc1ccc(C2C3=C(OC(C)=O)c4ccccc4C3=Nc3c2c(=O)n(C)c(=O)n3C)cc1 (centres undefined)
Cn1c(-c2ccc(C(=O)c3ccccc3)s2)nc2ccccc21
COc1ccccc1-c1nc(C(F)(F)F)c(OC)o1
Nc1nc(N)c2[nH]c(CNc3ccc(C(=O)O)cc3)nc2n1
CCCc1nc2ccccc2c(=O)n1/N=C/c1ccc(O)c(O)c1
CC(C)[C@@H](CC(=O)N[C@@H]1CCNC[C@H]1C(=O)N[C@H](CC(=O)N[C@@H](CCC(=O)O)CC(=O)O)Cc1ccccc1)NC(=O)C[C@H](CO)NC(=O)[C@@H]1CNCC[C@H]1N
COc1ccc2nc(NC3=NCN(CC4CCCO4)CN3)nc(C)c2c1 (centres undefined)
Cc1cc(OCC(=O)O)c(Cl)cc1Cl
Cc1cc(NC(=O)COC(=O)c2ccc(F)c(S(=O)(=O)N3CCOCC3)c2)no1
COc1ccc(C(=O)CSc2nccc(=O)[nH]2)cc1
CCOC(=O)c1ccc(NC(=O)CS(=O)(=O)c2cn(CC)c3ccccc23)cc1
Cc1cc(=O)[nH]c(SCC(N)=O)c1C#N
CSCCC(NC(=O)c1ccc(=O)n(C)n1)c1nc2ccccc2[nH]1 (centres undefined)
O=C(NCc1ccc(Cl)cc1)c1cc2c(nc3sccn32)s1
CC(C)(C)NCC[C@@H](O)c1cc(C(F)(F)F)nc2c(C(F)(F)F)cccc12
COc1nc(Oc2ccc(=O)n(C)n2)nc(N(C)C)n1
CCCCNC(=O)CSc1nccn1Cc1ccccc1
C1CCC2OC2C1 (centres undefined)
O=c1c(-c2cc(F)cc(F)c2)nc2cnc(Oc3ccccc3)nc2n1C[C@H]1CCCO1
CCOC(=O)c1ccc(NC(=O)CSc2nnc(COc3ccccc3OC)n2C)cc1
C[C@]1(C(=O)NCCc2c[nH]c3ccccc23)C=C[C@@H](Cc2ccccc2)N1C(=O)c1ccccc1
N#Cc1ccc(C(c2nnnn2CCc2ccccc2)N2CCCCCC2)cc1 (centres undefined)
COc1ccc(N2C(=O)C3CCCN3C2c2cccs2)cc1 (centres undefined)
COc1ccc(C)cc1S(=O)(=O)NC1CCCCC1
O=C1c2oc3ccccc3c(=O)c2C(c2cccc(O)c2)N1c1ccccn1 (centres undefined)
CC(=O)CC(C)C
COC(=O)N1CCC2(CCCN(Cc3ccccc3OC)C2)CC1
COc1ccc(OC)c(Nc2nc(-c3ccc(O)c(O)c3)cs2)c1
FC(F)(F)c1ccccc1-c1cc(NCc2ccccc2)ncn1
CN1[C@@H]2CC[C@H]1CC(NC(=O)c1nn(C)c3ccccc13)C2 (some centres undefined)
C[C@]12CC[C@@H]3C(=CCc4cc(O)ccc43)[C@@H]1CCC2=O
Cc1cc(=O)n(C)c(=O)n1CCCNc1ccccc1
CC(C)c1ccc2c([Si](C)(C)C)c3c(nc2c1)-c1cccc(=O)n1C3
COc1ccc(N2C(=O)CCC(C(=O)N(C)C3CCCCC3)C2c2ccc(OC)c(OC)c2)cc1 (centres undefined)
C[N+](C)(CCCCCC[N+](C)(C)CCCN1C(=O)c2cccc3cccc(c23)C1=O)CCCN1C(=O)c2cccc3cccc(c23)C1=O
COc1ccc(Cl)cc1S(=O)(=O)N1CCN(CC(=O)C(C)(C)C)CC1
CN1CCN(S(=O)(=O)c2ccc3[nH]cc(C(=O)O)c(=O)c3c2)CC1
Cc1ccc(C)c(N2CCN(C(=O)CCc3nc4ccccc4[nH]3)CC2)c1
O=Cc1c(Cl)cccc1Cl
COc1cccc(N(CC(=O)Nc2cccc(N(C)S(C)(=O)=O)c2)S(C)(=O)=O)c1
COc1ccccc1NC1=NC2(CCCC2)N=C(N)N1
CCOc1ccc2[nH]c(=O)c(C(c3nnnn3CCOC)N3CCOCC3)cc2c1 (centres undefined)
COC(=O)C1(C)C=CC2(CCCCC2)N1C(C)=O (centres undefined)
CC/C=C/C/C=C/C/C=C/CCCCCCCC(=O)OCC
O=C(OC(C(=O)NC1CCCC1)c1ccc(F)cc1)c1ccno1 (centres undefined)
O=c1cnc2cnc(Nc3ccccc3)nc2n1Cc1ccc(F)cc1
COCCn1c(SCC(=O)Nc2cc(Cl)ccc2OC)nc2c(c1=O)SC(C)C2 (centres undefined)
C=C(C)c1cccc(C(C)(C)NC(=O)N2CCN(c3ncccn3)CC2)c1
O=C(Cl)c1ccccc1[N+](=O)[O-]
CCOC(=O)CN(C(=O)CN1CCOCC1)c1ccc(Br)cc1
CC(C)NC(=O)N1CC[C@@]2(CCCN(C(=O)c3ccco3)C2)C1
S=c1[nH]nc(SCc2ccccc2Cl)c2[nH]cnc12
CSc1cccc(NC(=O)CSc2ccccc2)c1
Cc1ccc2oc(=O)c3cnn(CC(=O)N4CCN(c5ccccn5)CC4)c3c2c1
O=C(CNS(=O)(=O)c1cccc(C(F)(F)F)c1)Nc1ccccc1F
COC(=O)[C@@]1(Cc2ccccc2)[C@H]2c3cc(C(=O)N4CCCC4)n(Cc4ccc(C)o4)c3C[C@H]2CN1C(=O)c1ccccc1
COc1ncc2nc(-c3ccc(Cl)cc3)c(=O)n(C)c2n1
CC(c1ccco1)N(C(=O)c1ccc(S(=O)(=O)N2CCCCC2)cc1)c1ccccn1 (centres undefined)
CC(C)NS(=O)(=O)c1ccc(OCC(=O)Nc2ccc3c(c2)OCCO3)cc1
Cc1ccc(-n2c(SCC(=O)Nc3ccc4c(c3)OCO4)nnc2-c2ccoc2C)cc1
CCOC(=O)NC(C(F)(F)F)(C(F)(F)F)P(=O)(c1ccccc1)c1ccccc1
CCCC(=O)N1c2ccc(-c3csc(N)n3)cc2CC1C (centres undefined)
